# The list is not random: actives were taken first. Their share in the collection is about 3.5%.
# mHTT CaM bind – inhibitors of human mutant huntingtin-calmodulin interaction; 190,000 compounds, 3.6% hits; inhibition, % at 15 µM; AlphaScreen His-mHTT/GST-CaM binding, luminescence;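 further: 0% = both proteins with DMSO and 100% = one protein alone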
# Pf apPOL block – Pf-apPOL DNA polymerase inhibition; 210,000 compounds, 0.25% hits; Recombinant Pf-apPOL, molecular beacon fluorescence, 1.5 h; inhibition, % at 10 µM
# Numbers without * were called inactive; . = not tested or not shown. No stated cut-off is given here; in the data, active means inhibition above about 50%; inactive means the rest.
SMILES,mHTT CaM bind,Pf apPOL block
O=C1NCCCn2nc(C3CCN(C(=O)c4ccc(C(F)(F)F)cc4)CC3)cc21,7,2
O=C1Nc2ccc(Br)cc2/C1=C/c1ccccc1Cl,11,-2
OC[C@@H]1[C@@H](c2ccc(Cl)cc2)C(c2ccc(F)cc2)=NN1c1ccccc1,72*,-4
O=C(Nc1ccc(F)c(F)c1)C(NS(=O)(=O)c1cccs1)c1ccccc1 (stereo not given),-2,-1
c1ccc(-n2ncc3c2CCc2c-3[nH]c3ccccc23)cc1,33,-1
Cc1ccc2c(c1)c1c(n2CC(O)CNCc2ccco2)CCCC1 (stereo not given),55*,0
CC1(C(=O)NCc2ccc(F)cc2)CCCN(S(=O)(=O)c2ccc3c(c2)CCCC3)C1 (stereo not given),65*,-6
N#CC1=C(S)NC(O)(c2ccccc2)C([n+]2ccc3ccccc3c2)C1c1cccc(F)c1 (stereo not given),69*,-6
O=C(NC(Nc1ccccc1)C(Cl)(Cl)Cl)c1ccc(Br)cc1 (stereo not given),57*,4
COC1=CC(=Cc2c(N)n3nc(-c4ccccc4C)sc3nc2=O)C=CC1=O,57*,-1
COc1ccc([C@H]2C[C@@H](O)[C@H](n3cc(-c4ccc(F)cc4)nn3)CN2CC2CCCCC2)cc1,15,-2
COc1cc(/C=C2\Sc3ccccc3C2=O)cc2sc(=O)oc12,13,0
Cn1nc(COc2ccccc2)c2c1CCN(Cc1ccco1)C2,14,3
CC(=O)N1CCc2[nH]c3ccc(C(=O)N4CCCC4)cc3c2C1,61*,0
Cc1ccccc1OCC(=O)N1CCN(c2nc3ccncc3n(C)c2=O)CC1,10,1
COCCN1C(=O)C2(SCCN2C(=O)c2ccc(OC)cc2)c2ccccc21 (stereo not given),22,-2
Cc1cccc(NCN2C(=O)S/C(=C\c3ccccc3F)C2=O)c1,54*,-4
CCn1cnc2ccc(-c3noc(Cc4ccccc4Cl)n3)cc21,7,-1
COc1ccc(-n2c(C)nc3cc(C(=O)NCC(OC)OC)ccc32)cc1,-3,-4
Cc1cccc(C(=O)N2N=C(c3ccc(Br)cc3)CC2(O)C(F)(F)F)c1 (stereo not given),97*,1
COc1ccc(C2=NN(C(=O)CN3CCOCC3)C(c3ccc(C)cc3C)C2)cc1 (stereo not given),50,-4
Cc1ccccc1NCC(O)Cn1c(C)c(C)c2ccccc21 (stereo not given),96*,1
Cc1cc(C)c(S(=O)(=O)n2cnc3ccccc32)c(C)c1,-4,-2
CCc1ccc(C2=CC(c3ccc(OC)c(OC)c3OC)n3ncnc3N2)cc1 (stereo not given),35,-3
COCCC(=O)N1CCCC2(C1)Nc1ccccc1NC2=NC1CCCC1 (stereo not given),7,-4
SMILES,mHTT CaM bind,Pf apPOL block
O=C(NC(Nc1ccc(Cl)cc1)C(=O)c1ccccc1)c1cccs1 (stereo not given),81*,-3
NC(=NOC(=O)c1ccc([N+](=O)[O-])o1)c1ccc(OCc2ccc(Cl)cc2)c(Cl)c1,.,0
O=C(CN1CCC2(CC1)N=C(c1ccc(F)cc1)C(=O)N2)Nc1ccccc1,-5,-5
COc1ccc2c(c1)CN(Cc1ccc(Cl)cc1)CO2,12,-9
CCN1C(=O)c2cccc3c(NC(=O)c4ccccc4[N+](=O)[O-])ccc1c23,2,1
CCCC1(C)N=C(c2ccc(OCC)cc2)CC(c2ccccc2O)N1 (stereo not given),17,-3
Cc1cc(C)n(-c2nn3c(=O)c4ccccc4nc3c3ccccc23)n1,-9,12
O=C(NCCC1=CCCCC1)c1cn2c(n1)CCCC2,-5,-3
CN(C)c1cccc(C(=O)Nc2ccc3ncnc(N4CCCC4)c3c2)c1,76*,9
O=C(Nc1c2c(nn1-c1ccc(F)cc1)CS(=O)(=O)C2)c1cccs1,3,-4
Cn1nc(C(=O)NCc2ccccc2)c2c1CCN(C(=O)c1cccs1)C2,4,-14
Cc1sc2ccn(Cc3ccc(F)cc3)c(=O)c2c1C(=O)N1CCCCCC1,64*,3
CCOc1cc(/C=C(\C#N)c2nc3ccccc3[nH]2)cc(I)c1O,88*,0
COc1cc(/C=C(\C#N)c2nc3ncc(Br)cc3[nH]2)ccc1O,55*,-7
COc1ccc(C)cc1NC(=O)N1CCCC2(C1)Nc1ccccc1NC2=NC(C)(C)C (stereo not given),72*,0
Cc1ccc(C)c(NC(=O)N2CC3CCCN3c3ccccc32)c1 (stereo not given),47,-5
COc1ncccc1CN(C)C(=O)c1cccn1C,2,2
COc1ccc(NC(=O)N2CCC(c3cc(N)on3)CC2)cc1F,-6,-3
COc1cccc(C=C2Oc3c(ccc(O)c3CN3CCN(CCO)CC3)C2=O)c1OC,3,-1
COc1cc(-c2csc(C)n2)ccc1O,-4,0
NNc1ccc(OC(F)(F)F)cc1,-3,.
Cc1ccc(S(=O)(=O)N2CCC(=O)N([C@H](COCc3ccc(C(F)(F)F)cc3)C(C)C)CC2)cc1,30,-3
